PubChem BioAssay
For part of these data: Results with a measured potency or affinity are listed apart. Activity calls are given as the source filed them.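 The calls were made as follows, unless noted: active = signal rise over 3 SD above mean of control wells given weak agonist, in both repeats and first screen; inactive = the rest.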

Experiments:
[1] = tested on: TRPC4 beta (transient receptor potential cation channel C4), mouse; assay: activators of mouse TRPC4 channel, confirmation, cell-based, Fluo4 calcium, HEK293 TRPC4beta/mu-opioid, duplicates, 10 µM (AID 2426;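 active = fluorescence ratio normalized to control raised more than 50% in primary screen plus both repeat runs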); settings: Fluo4 calcium fluorescence, at 10 µM; active compounds read high
[2] = tested on: transient receptor potential cation channel C4 beta (TRPC4), mouse; assay: activators of mouse TRPC4 channel, confirmation, cell-based, second round, Fluo4, HEK293 TRPC4beta/mu-opioid, 1 µM (AID 2461;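 active = primary screen active and over 50% activation in each of two duplicate runs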); settings: Fluo4 calcium fluorescence, at 1 µM; active compounds read high
[3] = tested on: TRPC4 (transient receptor potential cation channel C4 beta), mouse; assay: positive allosteric modulators of mouse TRPC4, confirmation, cell-based, second round, Fluo-4, HEK293 TRPC4beta/mu-opioid, 1 µM (AID 2554;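 active = primary screen hit whose fluorescence ratio, in both repeats, exceeds the weak agonist control mean by 3 SD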); settings: DAMGO EC20, Fluo-4 calcium flux, at 1 µM; active compounds read high
[4] = tested on: TRPC4 beta (transient receptor potential cation channel C4), mouse; assay: positive allosteric modulators of mouse TRPC4, confirmation, cell-based, Fluo-4, HEK293 TRPC4beta/mu-opioid (AID 2555;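 active = primary screen hit whose calcium fluorescence ratio, in both repeats, exceeds the weak agonist control mean by 3 SD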); settings: DAMGO EC20, Fluo-4 calcium flux, at 10 µM; active compounds read high
[5] = target: Short transient receptor potential channel 4 (Mus musculus) (UniProt Q9QUQ5); assay: inhibitors of mouse TRPC4 channel, confirmation, cell-based, Fluo4, HEK293 TRPC4beta/mu-opioid (AID 2636;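 active = calcium signal cut by more than 3 SD below the full-agonist control yet still positive, in both repeats and the earlier primary screen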); settings: DAMGO, Fluo4 calcium flux, at 10 µM; active compounds read high
Sequence of Short transient receptor potential channel 4 (Mus musculus) (Q9QUQ5 whole entry, looked up): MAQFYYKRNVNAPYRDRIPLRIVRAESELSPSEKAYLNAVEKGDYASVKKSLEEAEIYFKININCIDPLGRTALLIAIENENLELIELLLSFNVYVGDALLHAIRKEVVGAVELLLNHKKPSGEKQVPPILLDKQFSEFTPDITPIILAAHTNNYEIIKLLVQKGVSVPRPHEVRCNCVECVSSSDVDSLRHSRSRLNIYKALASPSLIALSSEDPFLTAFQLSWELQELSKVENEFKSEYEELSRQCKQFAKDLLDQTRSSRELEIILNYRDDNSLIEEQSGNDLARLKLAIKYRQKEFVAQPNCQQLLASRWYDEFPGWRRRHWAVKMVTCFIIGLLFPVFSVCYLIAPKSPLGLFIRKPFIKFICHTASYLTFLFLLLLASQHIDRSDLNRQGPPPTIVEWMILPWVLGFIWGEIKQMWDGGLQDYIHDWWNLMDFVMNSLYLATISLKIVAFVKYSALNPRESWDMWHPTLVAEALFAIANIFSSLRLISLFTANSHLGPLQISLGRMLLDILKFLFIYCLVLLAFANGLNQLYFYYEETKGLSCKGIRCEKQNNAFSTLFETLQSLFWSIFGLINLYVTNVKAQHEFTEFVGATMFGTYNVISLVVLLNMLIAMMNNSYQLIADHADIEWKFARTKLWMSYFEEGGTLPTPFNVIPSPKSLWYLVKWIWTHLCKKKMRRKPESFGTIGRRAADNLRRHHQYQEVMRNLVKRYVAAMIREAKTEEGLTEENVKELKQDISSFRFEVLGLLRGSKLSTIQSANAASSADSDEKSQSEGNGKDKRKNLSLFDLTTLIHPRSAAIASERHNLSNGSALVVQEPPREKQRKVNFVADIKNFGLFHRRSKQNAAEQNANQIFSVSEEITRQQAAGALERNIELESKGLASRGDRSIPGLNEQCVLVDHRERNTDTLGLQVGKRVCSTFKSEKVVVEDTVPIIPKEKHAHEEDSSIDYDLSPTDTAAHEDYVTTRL

[6] = target: Short transient receptor potential channel 4 (Mus musculus) (UniProt Q9QUQ5); assay: inhibitors of mouse TRPC4 channel, confirmation, cell-based, second round, Fluo4, HEK293 TRPC4beta/mu-opioid, 1 µM (AID 2637;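 active = calcium signal ratio cut to more than 3 SD under the fully stimulated control mean yet still positive, in both repeats and the primary screen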); settings: Fluo4 calcium flux, DAMGO, at 1 µM; active compounds read high
[7] = target: Short transient receptor potential channel 4 (Mus musculus) (UniProt Q9QUQ5); assay: mouse TRPC4 channel activators, dose response, cell-based, HEK293 TRPC4/mu-opioid, Fluo-4 calcium (AID 434937;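 active = primary screen activator hit with a dose response curve and TRPC4 channel activation at any tested dose; inactive = no activation, no dose response, or not a primary hit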)
[8] = target: Short transient receptor potential channel 4 (Mus musculus) (UniProt Q9QUQ5); assay: TRPC4 positive allosteric modulators, dose response, cell-based, HEK293 TRPC4/mu-opioid, Fluo-4 calcium, EC20 DAMGO (AID 434941;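 active = earlier screen potentiator hit that boosts the TRPC4 ion channel at some dose, with a dose response; inactive = no potentiation, no dose response, or not a prior hit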;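 also: calcium entry triggered by an EC20 dose of DAMGO at the co-expressed mu-opioid receptor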)
[9] = target: Short transient receptor potential channel 4 (Mus musculus) (UniProt Q9QUQ5); assay: mouse TRPC4 channel inhibitors, dose response, cell-based, HEK293 TRPC4/mu-opioid, Fluo-4 calcium (AID 434942;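 active = primary screen inhibitor hit that blocks the TRPC4 channel at some tested dose, yielding a dose curve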)
[10] = target: Short transient receptor potential channel 6 (Mus musculus) (UniProt Q61143); assay: inhibition of mouse TRPC6 channel, confirmation, selectivity assay for TRPC4 inhibitor project, cell-based, HEK293, membrane potential dye, duplicate (AID 434948;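 active = active in primary screen and both duplicates, each dropping signal beyond three positive-control SD with fluorescence still positive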); settings: HEK293 TRPC6, membrane potential dye fluorescence, at 10 µM, stimulated with maximal-effect acetylcholine; active compounds read high
Sequence of Short transient receptor potential channel 6 (Mus musculus) (Q61143 whole entry, looked up): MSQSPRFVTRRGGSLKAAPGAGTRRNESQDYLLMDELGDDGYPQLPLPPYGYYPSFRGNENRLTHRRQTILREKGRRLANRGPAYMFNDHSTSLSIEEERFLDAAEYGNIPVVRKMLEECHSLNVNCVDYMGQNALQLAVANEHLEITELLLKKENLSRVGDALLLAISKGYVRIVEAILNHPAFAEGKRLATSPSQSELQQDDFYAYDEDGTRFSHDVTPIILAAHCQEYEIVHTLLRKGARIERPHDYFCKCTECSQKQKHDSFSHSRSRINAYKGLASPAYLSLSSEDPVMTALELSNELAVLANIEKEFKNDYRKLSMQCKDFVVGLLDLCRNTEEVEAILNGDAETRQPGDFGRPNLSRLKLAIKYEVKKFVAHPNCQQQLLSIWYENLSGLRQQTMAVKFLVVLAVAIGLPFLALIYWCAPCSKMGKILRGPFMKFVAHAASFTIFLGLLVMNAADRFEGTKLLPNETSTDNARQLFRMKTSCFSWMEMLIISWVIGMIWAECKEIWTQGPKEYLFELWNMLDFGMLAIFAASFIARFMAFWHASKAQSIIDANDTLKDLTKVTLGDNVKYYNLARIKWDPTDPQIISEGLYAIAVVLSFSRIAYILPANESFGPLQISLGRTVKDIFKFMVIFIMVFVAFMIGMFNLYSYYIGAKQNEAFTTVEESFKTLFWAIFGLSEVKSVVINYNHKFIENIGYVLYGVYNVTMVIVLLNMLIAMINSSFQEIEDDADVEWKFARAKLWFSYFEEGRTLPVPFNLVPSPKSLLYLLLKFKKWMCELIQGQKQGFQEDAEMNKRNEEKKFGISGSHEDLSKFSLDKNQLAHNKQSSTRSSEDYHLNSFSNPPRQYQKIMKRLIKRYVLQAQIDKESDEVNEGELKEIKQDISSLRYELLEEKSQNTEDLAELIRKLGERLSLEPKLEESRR

[11] = target: Short transient receptor potential channel 6 (Mus musculus) (UniProt Q61143); assay: activation of mouse TRPC6 channel, confirmation, selectivity assay for TRPC4 activator project, cell-based, HEK293, membrane potential dye, duplicate (AID 434950;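 active = membrane potential signal rise above negative control mean plus 3 SD in both duplicates, also active in the earlier TRPC4 screen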); settings: HEK293 TRPC6, membrane potential fluorescence, at 10 µM; active compounds read high
[12] = target: Short transient receptor potential channel 6 (Mus musculus) (UniProt Q61143); assay: TRPC6 potentiation by TRPC4 potentiator hits, confirmation, selectivity assay for TRPC4 potentiator project, HEK293 cells, membrane potential dye, duplicate (AID 434952;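 active = compound raising the membrane signal above positive-control mean plus 3 SD in both repeats, and a primary screen hit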); settings: HEK293 TRPC6, membrane potential dye fluorescence, at 10 µM, maximal acetylcholine added after compound; active compounds read high
[13] = target: Short transient receptor potential channel 4 (Mus musculus) (UniProt Q9QUQ5); assay: calcium flux activators in TRPC4/5HT1a cells, counter-screen for TRPC4 activator project, cell-based, second counter screen, HEK293 TRPC4/5HT1a, Fluo-4 (AID 434977;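 active = calcium signal rise above buffer-control mean plus 5 SD in both duplicates, and also a hit in the primary screen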); settings: Fluo-4 calcium flux, at 10 µM; active compounds read high
[14] = calcium flux inhibitors in TRPC4/5HT1a cells, confirmation, counter-screen for TRPC4 inhibitor project, cell-based, second counter screen, HEK293 TRPC4/5HT1a, Fluo-4 (AID 434978;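 active = primary screen active whose calcium signal fell more than 3 SD beyond the full-serotonin control mean in both duplicate plates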;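 as to outcome: serotonin given first at submaximal then at maximal dose after compound preincubation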); settings: Fluo-4 calcium flux, at 10 µM, serotonin added to trigger calcium flux; active compounds read high
[15] = tested on: TRPC4 (mouse), co-expressed with 5HT1a in HEK293; assay: calcium flux potentiators in TRPC4/5HT1a cells, confirmation, counter-screen for TRPC4 potentiator project, cell-based, second counter screen, HEK293 TRPC4/5HT1a, Fluo-4 (AID 434979); settings: Fluo-4 calcium flux, at 10 µM, serotonin added at its EC20 dose; active compounds read high
[16] = calcium flux activation in mu-opioid HEK293 cells, confirmation, counter-screen for TRPC4 activator project, cell-based, HEK293 mu-opioid receptor line (AID 449723;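 active = hit in primary screen, with calcium signal over 5 SD above buffer well mean in both duplicates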;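 also: counter screen cells carry the mu-opioid receptor alone and lack TRPC4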); settings: Fluo-4 calcium fluorescence, at 10 µM; active compounds read high
[17] = calcium flux enhancement in mu-opioid HEK293 cells, confirmation, counter-screen for TRPC4 allosteric potentiator project, cell-based, HEK293 mu-opioid receptor line (AID 449724;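 active = calcium signal rise more than 3 SD above the low-dose agonist control mean, in both duplicate plates and the primary screen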); settings: Fluo-4 calcium flux, at 10 µM, compound added before EC20 DAMGO stimulus; active compounds read high

c1ccc(-c2nc(NCc3cccnc3)c3ccccc3n2)cc1
inactive: outcome [1] | outcome [2] | outcome [3] | outcome [4] | outcome [6] | outcome [7] | outcome [8] | outcome [9] | outcome [10] | outcome [11] | outcome [12] | outcome [13] | outcome [15] | outcome [16] | outcome [17]
active: inhibition [5] 89% | inhibition [14] 36.3%

CCN(CC)c1ccc(/C=N/NC(=O)CNC(=O)c2ccccn2)cc1
inactive: outcome [1] | outcome [2] | outcome [3] | outcome [4] | outcome [5] | outcome [6] | outcome [7] | outcome [8] | outcome [9] | outcome [10] | outcome [11] | outcome [12] | outcome [13] | outcome [14] | outcome [15] | outcome [16] | outcome [17]

CCC(=O)c1ccc(N2CCN(C(=O)c3ccccc3Br)CC2)c(F)c1
inactive: outcome [1] | outcome [2] | outcome [3] | outcome [4] | outcome [5] | outcome [6] | outcome [7] | outcome [8] | outcome [9] | outcome [10] | outcome [11] | outcome [12] | outcome [13] | outcome [14] | outcome [16] | outcome [17]
active: potentiation [15] 19.2%

CC(C)OC(=O)C1CC=CCC1C(=O)Nc1ccc(Cl)cc1 (stereo not given)
inactive: outcome [1] | outcome [2] | outcome [3] | outcome [4] | outcome [5] | outcome [6] | outcome [7] | outcome [8] | outcome [9] | outcome [10] | outcome [11] | outcome [12] | outcome [13] | outcome [14] | outcome [15] | outcome [16] | outcome [17]

COc1ccc(CCN2C(=S)N(C)C(=O)C2CC(=O)Nc2ccc(F)cc2)cc1 (stereo not given)
inactive: outcome [1] | outcome [2] | outcome [3] | outcome [4] | outcome [5] | outcome [6] | outcome [7] | outcome [8] | outcome [9] | outcome [10] | outcome [11] | outcome [12] | outcome [13] | outcome [14] | outcome [15] | outcome [16] | outcome [17]

CCOC(=O)c1c(C(F)(F)C(F)(F)C(F)(F)C(F)(F)F)n[nH]c1C
inactive: outcome [1] | outcome [2] | outcome [3] | outcome [4] | outcome [5] | outcome [6] | outcome [7] | outcome [8] | outcome [9] | outcome [10] | outcome [11] | outcome [12] | outcome [13] | outcome [14] | outcome [15] | outcome [16] | outcome [17]

Cc1cc(Br)cc(C)c1OCCCCN(C)C
active: potentiation [3] 23% | potentiation [15] 23.5%
inactive: outcome [1] | outcome [2] | outcome [4] | outcome [5] | outcome [6] | outcome [7] | outcome [8] | outcome [9] | outcome [10] | outcome [11] | outcome [12] | outcome [13] | outcome [14] | outcome [16] | outcome [17]

Cc1nn(-c2ccccc2)c2nc(-c3ccccc3)cc(C(=O)N3CCOCC3)c12
inactive: outcome [1] | outcome [2] | outcome [3] | outcome [5] | outcome [6] | outcome [7] | outcome [8] | outcome [9] | outcome [10] | outcome [11] | outcome [12] | outcome [13] | outcome [14] | outcome [16] | outcome [17]
active: potentiation [4] 15% | potentiation [15] 34.4%

CCOc1ccc2ccccc2c1/C=N/NC(=O)c1cc(C)[nH]n1
inactive: outcome [1] | outcome [2] | outcome [3] | outcome [4] | outcome [5] | outcome [6] | outcome [7] | outcome [8] | outcome [9] | outcome [10] | outcome [11] | outcome [12] | outcome [13] | outcome [14] | outcome [15] | outcome [16] | outcome [17]

C=C(C)COc1ccc(-c2nc(N)ncc2-c2ccccc2OC)c(O)c1
inactive: outcome [1] | outcome [2] | outcome [3] | outcome [4] | outcome [5] | outcome [6] | outcome [7] | outcome [8] | outcome [9] | outcome [10] | outcome [11] | outcome [12] | outcome [13] | outcome [14] | outcome [16] | outcome [17]
active: potentiation [15] 8.86%

CCN1CCN(c2ccc(S(=O)(=O)N3CCCCC3)cc2NC(=O)c2cccc(OC(F)F)c2)CC1
inactive: outcome [1] | outcome [2] | outcome [5] | outcome [6] | outcome [7] | outcome [8] | outcome [9] | outcome [10] | outcome [11] | outcome [12] | outcome [13] | outcome [14] | outcome [16] | outcome [17]
active: potentiation [3] 7% | potentiation [4] 18% | potentiation [15] 15.6%

Cc1c(N2C(=O)/C(=C/c3ccccc3)SC2=S)c(=O)n(-c2ccccc2)n1C
inactive: outcome [1] | outcome [2] | outcome [3] | outcome [4] | outcome [5] | outcome [6] | outcome [7] | outcome [8] | outcome [9] | outcome [10] | outcome [11] | outcome [12] | outcome [13] | outcome [14] | outcome [15] | outcome [16] | outcome [17]

Cc1ccc(SC(CC(=O)c2ccc(C(C)(C)C)cc2)C(=O)O)cc1 (stereo not given)
inactive: outcome [1] | outcome [2] | outcome [3] | outcome [4] | outcome [5] | outcome [6] | outcome [7] | outcome [8] | outcome [9] | outcome [10] | outcome [11] | outcome [12] | outcome [13] | outcome [14] | outcome [15] | outcome [16] | outcome [17]

C=CCn1c(SCCN2CCOCC2)nc2c1c(=O)[nH]c(=O)n2C
inactive: outcome [1] | outcome [2] | outcome [3] | outcome [4] | outcome [5] | outcome [6] | outcome [7] | outcome [8] | outcome [9] | outcome [10] | outcome [11] | outcome [12] | outcome [13] | outcome [14] | outcome [16] | outcome [17]
active: potentiation [15] 35.7%

CCOC(=O)c1ccc(N=C2C(=S)N(c3ccc(C(=O)OCC)cc3)C(=N)N2/N=C/c2ccccc2)cc1
inactive: outcome [1] | outcome [2] | outcome [3] | outcome [4] | outcome [5] | outcome [6] | outcome [7] | outcome [8] | outcome [9] | outcome [10] | outcome [11] | outcome [12] | outcome [13] | outcome [14] | outcome [15] | outcome [16] | outcome [17]
